Shown are actives, neighbours in structure and some others; about 2.8% of the full set was active somewhere.
BRCA1 expr up = BRCA1 expression activation. hit rate 1.1% among 380,000. Potency, µM (series often up to 46.1 µM), actives largely listed as activators. MCF7-BRCA1-FFLuc reporter, luminescence, 48 h; response scale: scaled: vehicle 0%, 10 µM genistein 100%. AID 624202; also: nearly all actives have a fitted effect of over 80% in size
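Activators of BRCA1 expression were detected as increased firefly luciferase luminescence in engineered MCF7 cells after 48 h compound incubation. Signals were scaled to genistein 10 microM as full activation.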
GLP1R ag = agonists of human GLP-1 receptor. P43220. HEK293 GLP-1R CRE-luciferase, luminescence, 4-6 h; cells express a hypersensitive GLP-1R form. Potency, µM (highest dose often 45.6 µM), actives largely listed as activators. hit rate 0.007% among 380,000
Target sequence (P43220 whole entry, looked up): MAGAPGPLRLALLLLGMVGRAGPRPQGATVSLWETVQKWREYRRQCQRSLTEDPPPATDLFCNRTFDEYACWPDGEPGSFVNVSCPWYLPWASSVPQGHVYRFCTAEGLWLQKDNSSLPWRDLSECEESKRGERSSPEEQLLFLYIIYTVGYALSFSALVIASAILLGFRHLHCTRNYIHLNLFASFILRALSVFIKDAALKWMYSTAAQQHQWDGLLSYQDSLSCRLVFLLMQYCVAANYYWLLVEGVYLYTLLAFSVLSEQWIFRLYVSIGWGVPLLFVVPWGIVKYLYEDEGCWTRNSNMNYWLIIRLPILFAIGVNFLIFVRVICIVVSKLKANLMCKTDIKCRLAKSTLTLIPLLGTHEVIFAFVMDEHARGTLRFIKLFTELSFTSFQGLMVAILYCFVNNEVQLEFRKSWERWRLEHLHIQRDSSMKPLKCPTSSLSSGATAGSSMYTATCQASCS
GLP-1R inv ag = inverse agonists of human GLP-1 receptor. hit rate 1.6% among 410,000. HEK293 GLP-1R CRE-luciferase, luminescence, 24 h; GLP-1R form is constitutively active. Potency, µM (highest dose often 38.3 µM), usual class: inhibitors. AID 624417. P43220; also: nearly all actives have a fitted effect of over 55% in size
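qHTS in 1536-well format: reporter HEK293 cells expressing constitutive GLP-1R activity in DMEM + 10% Nu serum, 24 hr with compounds at 37 deg C, luminescence read after 12 min with detection reagent.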
Mito fusion act = blocks mitochondrial division or promotes mitochondrial fusion | S. cerevisiae fusion-defective mutant growth rescue, CellTiterGlo 48 h | Potency, µM (titrated, usually from 46.1 µM), hits mostly activators | hit rate 0.23% among 320,000; also: nearly all actives have a fitted effect of over 45% in size
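Compounds are tested for their ability to restore growth of mitochondrial fusion-defective yeast strains at non-permissive 37C in YPEG medium over 48 hours. Viability is quantified by luciferase luminescence.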
HEK293 tox = cytotoxicity in counter-screen for GLP-1R inverse agonists | HEK293 cAMP-luciferase reporter cells, luminescence, 24 h | Potency, µM (series often up to 38.3 µM), usual class: inhibitors | hit rate 0.13% among 410,000 | AID 624418;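 also: loss of luciferase light is scored as toxicity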
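Seeding density was 200 cells/uL; after overnight-length (12 h) culture, 23 nL compounds went on for 24 h at 37 °C. Readout used a luciferase detection reagent, luminescence taken after 12 min at room temperature.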
Large screens that a line does not name were inactive. Calls follow the shape of the dose curve; as a rule, active = well fitted curve in the direction sought with a large enough effect; inconclusive = small, poorly fitted or top-dose-only effect, or another doubt; inactive = no such curve, though single readings can be large; an effect the other way counts as inactive or inconclusive.

CCC(C)C1NC(=O)C2CCCN2C(=O)C(CC(C)C)OC(=O)CCNC(=O)C(C)N(C)C(=O)C(C(C)C)N(C)C1=O (stereo unspecified)	GLP-1R inv ag inconclusive, HEK293 tox 4.47µM (no result: Mito fusion act)
CN(C)C1(c2nnnn2CCOC(=O)Nc2ccc(Cl)cc2)CCCCC1	GLP-1R inv ag 7.1µM
Nc1c(Cl)cc(C2=NCCn3nc4cc(C(F)(F)F)ccc4c32)cc1Cl	GLP-1R inv ag inconclusive, Mito fusion act 12.6µM, HEK293 tox inconclusive
C/C(=N\NC(N)=O)c1c(O)n(C)c(=O)n(C)c1=O	none
CC12CCC(=O)C=C1CCC1C2CCC2(C)C(O)(C(=O)CO)CCC12O (stereo unspecified)	none (no result: Mito fusion act)
O=C(Nc1cccc(F)c1)[C@@H](c1ccccc1)N1Cc2ccccc2C1=O	GLP-1R inv ag inconclusive (no result: Mito fusion act)
Clc1ccc2c(c1)C(c1ccccc1Cl)=NCc1nnc(N3CCN(CCOc4ccccc4)CC3)n1-2	GLP-1R inv ag inconclusive, Mito fusion act 12.6µM
O=[N+]([O-])c1ccc(NC(=S)NCCc2ccc(F)cc2)cc1	GLP-1R inv ag 11.2µM, HEK293 tox inconclusive
CCCCNc1cc(C)nc(NCc2ccccc2)n1	GLP-1R inv ag inconclusive, HEK293 tox 11.2µM
COc1cc(CC2C(=O)N(C)C(=O)N(C)C2=O)ccc1OCc1ccccc1	BRCA1 expr up 12.6µM
C[C@]12CC[C@H](O)C[C@@H]1CC[C@H]1[C@H]3CCC(=O)[C@@]3(C)CC[C@@H]12	none (no result: Mito fusion act)
Fc1ccc(CNCCc2ccc3c(c2)OCO3)cc1	none
CCN(CC)C(=O)c1ccc(NC(=O)COc2ccc([N+](=O)[O-])cc2Cl)cc1	GLP-1R inv ag inconclusive
CCOC(=O)C1(c2ccccc2)CCN(CC(=O)c2ccc(NC(C)=O)cc2)CC1	GLP-1R inv ag inconclusive (no result: Mito fusion act)
CCOC(=O)c1sc(NC(=O)Nc2cccc(Cl)c2)cc1C	GLP-1R inv ag 3.55µM, HEK293 tox inconclusive
COC(CN(C(=O)CCl)C(C(=O)NC1CCCCC1)c1ccccc1C)OC (stereo unspecified)	GLP-1R inv ag 10µM, HEK293 tox inconclusive
CCCCn1c(NC(=O)c2ccc(Br)o2)c(C(=O)OCC)c2nc3ccccc3nc21	Mito fusion act 8.91µM
COC(=O)c1cn(S(=O)(=O)c2ccccc2)c2ccccc12	GLP-1R inv ag inconclusive
Cc1oc2c(c1C(=O)NCc1cccnc1)C(=O)c1ccccc1C2=O	GLP-1R inv ag 3.16µM, HEK293 tox inconclusive
Fc1ccc([C@@H]2CCNC[C@H]2COc2ccc3c(c2)OCO3)cc1	GLP-1R inv ag 8.91µM, HEK293 tox inconclusive
Clc1ccc(CCC(Cn2ccnc2)Sc2c(Cl)cccc2Cl)cc1 (stereo unspecified)	GLP-1R inv ag inconclusive, Mito fusion act 0.562µM
C[C@@H]1CCCCO[C@@H](CN(C)CC2CCCCC2)[C@@H](C)CN([C@H](C)CO)C(=O)c2cc(NS(=O)(=O)c3ccc(Cl)cc3)ccc2O1	GLP-1R inv ag 10µM, HEK293 tox inconclusive (no result: Mito fusion act)
COc1ccc(Nc2cc(C)c3cc(NC(=O)c4ccccc4Cl)ccc3n2)cc1	GLP-1R inv ag inconclusive (no result: Mito fusion act)
NNC(=O)c1ccc(OCC2CC(c3ccc(Cl)cc3)=NO2)cc1 (stereo unspecified)	GLP-1R inv ag 13µM, HEK293 tox 13µM
CN(C)c1ccc(N=O)cc1	none (no result: GLP1R ag, GLP-1R inv ag, Mito fusion act, HEK293 tox)
Cc1ccc(-n2c(/C=C/c3cc(Br)cs3)nc3ccccc3c2=O)cc1	none (no result: BRCA1 expr up, GLP1R ag, Mito fusion act)
CC1(C)C2([N+](=O)[O-])CNCC1([N+](=O)[O-])CNC2	none
COc1ccc(-c2cc(C(=O)N3CCN(c4ccccc4OC)CC3)c3cc(C(C)C)ccc3n2)cc1	GLP-1R inv ag 8.91µM (no result: BRCA1 expr up, GLP1R ag, Mito fusion act)
CS(=O)(=O)NNP(=O)(NNS(C)(=O)=O)NC(=O)c1ccccc1	none
C[C@@H]1CN([C@H](C)CO)C(=O)c2c(c3ccccc3n2C)-c2ccccc2CO[C@@H]1CN(C)Cc1ccc(O)cc1	GLP-1R inv ag inconclusive, HEK293 tox inconclusive (no result: Mito fusion act)
C=CCCC[C@@H]1OC(=O)CNC(=O)C([C@@H](C)CC)NC(=O)[C@@H]2CCCN2C(=O)C([C@@H](C)CC)OC(=O)[C@H](Cc2ccccc2)N(C)C(=O)[C@H](C(C)C)NC(=O)C1(C)C (stereo partly specified)	GLP-1R inv ag inconclusive, HEK293 tox inconclusive (no result: Mito fusion act)
O=C(NN1C(=O)/C(=C/c2ccc(O)c(O)c2)SC1=S)c1ccccc1	GLP-1R inv ag inconclusive, HEK293 tox inconclusive
C=C1C(=O)O[C@H]2C[C@H]1[C@@H](OC(C)=O)C/C(C)=C/CC/C(C)=C\CC[C@]2(C)O	GLP-1R inv ag 7.08µM, HEK293 tox inconclusive (no result: Mito fusion act)
C=C1C(=O)OC2CC3(C)OC3CCC(C)=CC(OC(C)=O)C12 (stereo unspecified)	GLP-1R inv ag inconclusive, HEK293 tox inconclusive (no result: Mito fusion act)
CN1C(=O)C(Cc2ccc(OCc3ccccc3)cc2)C(=O)N(C)C1=O	none
O=C(C[C@@H]1CC[C@@H]2[C@H](COC[C@H](O)CN2Cc2cccc(C(F)(F)F)c2)O1)NCc1ccc(Cl)cc1	GLP-1R inv ag 10µM (no result: BRCA1 expr up, GLP1R ag, Mito fusion act)
C[C@@H]1CN([C@H](C)CO)C(=O)c2c(c3ccccc3n2C)-c2ccccc2CO[C@H]1CN(C)Cc1ccc(-c2ccccc2)cc1	GLP-1R inv ag inconclusive, HEK293 tox inconclusive (no result: Mito fusion act)
Cc1ccc(NC(=O)OC(C)CNC(=O)Oc2cccc(C)c2)cc1 (stereo unspecified)	BRCA1 expr up 11.2µM
COc1ccc(-c2noc(=O)n2Cc2cc(C)ccc2C)cc1	GLP-1R inv ag 11.2µM
C[C@@H]1CCCCO[C@H](CN(C)Cc2ccc(C(F)(F)F)cc2)[C@H](C)CN([C@@H](C)CO)C(=O)c2cc(NC(=O)Cc3ccccc3)ccc2O1	GLP-1R inv ag 2.8µM, HEK293 tox inconclusive (no result: Mito fusion act)
CC/C(=C\C=C\[C@@H]1C=C[C@@H]2CCC[C@H]2[C@@H]1C(=O)c1ccc[nH]1)[C@@H]1O[C@@H]([C@@H](C)C(=O)O)CC[C@@H]1C	GLP-1R inv ag 2.51µM, HEK293 tox inconclusive
CN(C)C(=O)Nc1cccc(OC(=O)N(C)C)c1	none
O=C(/C=C/c1ccc(Br)cc1)c1ccc(NC2=NCCCS2)cc1	GLP-1R inv ag 5.01µM, HEK293 tox inconclusive
CN(C)c1ccc(N=Nc2ccccc2)cc1	BRCA1 expr up 10µM (no result: GLP1R ag, GLP-1R inv ag, Mito fusion act, HEK293 tox)
CC(C)(C)[C@@H]1COC(=O)[C@@H](Cc2ccc(F)cc2)CC/C=C\C[C@@H](CC(=O)N(CCO)Cc2ccccc2)C(=O)N1	GLP-1R inv ag 10µM (no result: Mito fusion act)
O=C(Nc1ccc([N+](=O)[O-])cc1)Nc1ccc(OC(F)F)c(Cl)c1	GLP-1R inv ag 3.55µM, HEK293 tox inconclusive
CN1CCN(C(=O)COc2ccc3ccccc3c2)CC1	none
C[C@H](CO)N1C[C@H](C)[C@H](CN(C)S(=O)(=O)c2ccccc2)Oc2ccc(NC(=O)NC3CCCCC3)cc2CC1=O	GLP-1R inv ag inconclusive, HEK293 tox inconclusive (no result: Mito fusion act)
Cc1cc(C(=O)OC(C)C(=O)Nc2ccccc2)c(C)n1C1CC1 (stereo unspecified)	none (no result: Mito fusion act)
CC(=O)c1ccc(NC2=NCCCS2)cc1	none
Clc1ccc(-c2cn3nc4c(nc3n2)CCCC4)cc1	BRCA1 expr up inconclusive, GLP-1R inv ag 6.31µM
O=[N+]([O-])c1cc2c(cc1CNCCc1ccc3c(c1)OCO3)OCO2	none
